In the library only some 2.4% were active in any assay of this set; here they are far more common.
D2 ag-1: HTS Assay for Allosteric Agonists of the Human D2 Dopamine Receptor: Primary Screen for Agonists; D(2) dopamine receptor (Homo sapiens), P14416; HEK293 T-REx D2 cells, calcium flux agonist mode; activation, % at 2 µM; actives 0.53% (n = 340,000);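 active = activation over 3 SD above normal in the single-dose calcium agonist read, cut at about 30% in these data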; note: 0% is about no effect
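HEK293 Trex D2 cells, tetracycline-induced, o/n 30 C 5% CO2; no-wash Ca dye, RT 30–90 min; 10-cycle baseline, 23 nl cpd added, kinetic Ca read 180 s; agonist hits = positive Ca response.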
D2 antag: HTS Assay for Allosteric Antagonists of the Human D2 Dopamine Receptor: Primary Screen for Antagonists; D(2) dopamine receptor (Homo sapiens), P14416; HEK293 TREx D2 cells, calcium flux, dopamine EC80; inhibition, % at 10 µM; actives 2% (n = 340,000); in the data active = inhibition above about 30%; inactive = below that, where a call was filed; note: 0% is about no effect
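Measurement of antagonist activity uses fluorescent calcium dye in inducible HEK293 T-REx D2 cells: 10 s baseline, compound addition with 180 s read, EC80 dopamine addition with a further 180 s read.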
D2 PAM-1: HTS Assay for Positive Allosteric Modulators of the Human D2 Dopamine Receptor: Primary Screen for Potentiators. potentiation, % at 10 µM. D(2) dopamine receptor (Homo sapiens), P14416. actives 0.34% (n = 340,000). AID 485347, 2010. HEK293 T-REx D2, calcium flux, EC20 dopamine potentiation;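 active = potentiation over 3 SD above the plate norm, cut at about 30% in these data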; note: 0% is about no effect
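Tetracycline-induced Hek293 Trex D2 cells, force-coupled to calcium, loaded with no-wash calcium dye. Compound added with 180 s kinetic read for agonism, then EC20 dopamine and a further 180 s read for potentiation.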
D2 ag-2: Beta-Arrestin HTS for Positive Allosteric Modulators of the Human D2 Dopamine Receptor: Agonists. D(2) dopamine receptor (Homo sapiens), P14416. DiscoveRx PathHunter D2 beta-arrestin, luminescence, 90 min; 100% = 57 uM dopamine signal. activation, % (no concentration beside the values). actives 0.084% (n = 360,000); in the data active = activation above about 40%; inconclusive = between about 15% and that limit
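DiscoveRx PathHunter D2 beta-arrestin cells (2,100/well) attached overnight, then compound-stimulated 90 min at 37 C in HBSS/10 mM HEPES/0.1% Tween-20 buffer; beta-galactosidase complementation read by luminescence after 1 h at ambient temperature. Dopamine 57 uM final (EC100) as control.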
D2 PAM-2: Beta-Arrestin HTS for Positive Allosteric Modulators of the Human D2 Dopamine Receptor: Potentiators; DiscoveRx D2 beta-arrestin cells, luminescence, 90 min; 100% = 57 uM dopamine signal; potentiation, % (test concentration not listed); actives 0.23% (n = 360,000); AID 624464, 2012; in the data active = potentiation above about 50%; inconclusive = mostly about 30% to 49%
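PathHunter D2 cells, attached overnight at 37 deg C, received compound in DMSO plus dopamine at EC20 (50 nM final) for 90 min at 37 deg C. Beta-arrestin recruitment was read as luminescence after 1 h with detection reagent at ambient temperature.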
D3 arrestin ag: qHTS of D3 Dopamine Receptor Agonist: D3 Dopamine Receptor B-arrestin Agonist Confirmatory Assay; Potency, µM (highest dose often 76.9 µM), for inactives: top-dose activation, hits mostly activators; actives 4% (n = 2,300); shares compounds with D2 ag-1; DiscoveRx D3 beta-arrestin cells, luminescence, 90 min;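 note: potency is the fitted concentration of half-maximal effect; 100% = dopamine control response; nearly all actives have a fitted effect of over 70% in size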
Target sequence (P35462 whole entry, looked up): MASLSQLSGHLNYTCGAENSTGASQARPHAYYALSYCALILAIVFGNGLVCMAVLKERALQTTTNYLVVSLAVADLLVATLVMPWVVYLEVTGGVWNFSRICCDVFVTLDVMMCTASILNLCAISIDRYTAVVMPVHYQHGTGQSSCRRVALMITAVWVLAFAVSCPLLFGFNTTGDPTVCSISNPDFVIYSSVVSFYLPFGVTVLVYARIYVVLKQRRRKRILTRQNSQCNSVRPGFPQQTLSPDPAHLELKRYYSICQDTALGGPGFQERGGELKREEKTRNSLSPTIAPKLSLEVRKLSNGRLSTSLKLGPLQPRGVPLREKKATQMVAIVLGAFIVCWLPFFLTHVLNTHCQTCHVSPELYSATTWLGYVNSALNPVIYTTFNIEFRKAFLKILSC
D2 ag-3: qHTS of D3 Dopamine Receptor Agonist: D2 Dopamine Receptor B-arrestin Agonist Counterscreen; shares compounds with D2 ag-1; DiscoveRx PathHunter D2 beta-arrestin, luminescence, 90 min; response scale: percent relative to full dopamine signal; Potency, µM (doses to about 76.9 µM), inactives show top-dose activation, actives largely listed as activators; actives 5.9% (n = 2,300); AID 720507, 2013; note: potency is the fitted concentration of half-maximal effect; % of control where 0% means no effect; nearly all actives have a fitted effect of over 70% in size
* = called active by the depositor; ? = inconclusive; · = not tested or not shown. Unless noted, calls come from the whole dose curve; as a rule, active = well fitted activation curve with a large enough effect; inconclusive = small, poorly fitted or top-dose-only effect; inactive = flat fitted curve, though single readings scatter.

SMILES	D2 ag-1	D2 antag	D2 PAM-1	D2 ag-2	D2 PAM-2	D3 arrestin ag	D2 ag-3
COc1ccc(NC(=O)CN(C)C(=O)c2ccccc2OC)cc1	0	-3	2	-1	-1	·	·
CCCCOC(=O)c1ccc(NS(=O)(=O)c2c(C)nc3scc(C)n3c2=O)cc1	-1	·	-4	·	·	·	·
COc1ccc(C2CC(=O)C=C(O)C2)cc1 (stereo not drawn)	53*	-9	-16	-1	-14	-4%	-3%
Cc1nc2ccn(Cc3cccs3)c(=O)c2cc1C(=O)N1CCN(c2ccccc2F)CC1	-1	·	1	·	·	·	·
CCCc1nnc(NC(=O)CCC(=O)N2CCN(CCOc3ccc(C)cc3)CC2)s1	-2	-2	11	0	3	·	·
Clc1ccc2oc(-c3ccccn3)nc2c1	1	-12	4	0	4	·	·
CCOC(=O)C(NC(C)=O)(OCc1ccccc1)C(F)(F)F (stereo not drawn)	67*	-7	-20	1	4	1%	-3%
O=C(NCCCn1ccnc1)C(=O)NCC(c1cccnc1)N1CCN(c2ccccc2)CC1 (stereo not drawn)	43*	3	-13	-4	-5	5%	12%
O=C(NCCN1CCN(c2ccccc2)CC1)C1CCN(S(=O)(=O)N2CCOCC2)CC1	84*	61*	-24	?	6	?	?
Cc1ccc(NC(=S)NC(NC(=O)c2ccco2)C(Cl)(Cl)Cl)cc1 (stereo not drawn)	1	-3	-2	0	-16	·	·
COc1ccc(CNCCNC(=O)c2ccco2)c(OC)c1OC	48*	-6	-15	2	-18	-4%	-4%
CCCCOc1ccc(C2C(C(=O)c3ccc(C)o3)=C(O)C(=O)N2CC2CCCO2)cc1 (stereo not drawn)	0	-4	7	-5	-20	·	·
O=C1CCN(CCCc2ccccc2)CCN1[C@H](CO)c1ccccc1	0	23	8	0	-15	?	20%
Cc1cc(C(=O)CN2C(=O)C(=O)N(C3CCCC3)C2=O)c(C)n1CCc1ccccc1	8	-13	20	0	10	·	·
CC1C(c2ccccc2)OCCN1C(=S)NC(=O)c1ccccc1 (stereo not drawn)	·	·	·	-2	7	·	·
Cc1ccc(NC(=O)c2ccc(NCCCN3CCC(C)CC3)c([N+](=O)[O-])c2)cc1F	29	5	-17	-2	-12	-17%	10%
CCCCc1ccc(N/C(N)=N/c2nc(C)cc(C)n2)cc1	56*	43*	-14	?	-4	?	?
O=C(c1ccccc1Cl)N1CCNCC1	-1	-8	-2	-2	-5	·	·
COc1ccccc1CN1CCN(C(=O)c2ccco2)CC1	80*	85*	-16	67*	53*	?	10µM*
Cc1cccc(C)c1NC(=S)NCCc1ccc(O)c(O)c1	57*	67*	-20	5	7	-8%	?
COc1ccc([C@H]2CC(=O)C=C(c3ccc4cc[nH]c4c3)C2)cc1	-1	0	-4	-2	-3	2%	-2%
COc1ccc(C2=CC(=O)C[C@H](c3ccc(OC)c(OC)c3)C2)cn1	1	-11	-3	1	-5	2%	4%
CSCCC(=O)N1CC[C@@H](N2CCN(c3ccccc3F)CC2)[C@H](O)C1	30	45*	4	11	8	22%	?
O=C1COC(c2ccccc2O)=NN1CCCl	·	·	·	-6	-6	·	·
CCn1c(CN2CCC(C)CC2)nc2cc(NC(=O)COc3ccc(Cl)c(C)c3)ccc21	-1	·	-40	·	·	·	·
SMILES	D2 ag-1	D2 antag	D2 PAM-1	D2 ag-2	D2 PAM-2	D3 arrestin ag	D2 ag-3
COC(=O)c1[nH]c2ccccc2c1NC(=O)C(C)N1CCN(C(=O)c2ccco2)CC1 (stereo not drawn)	47*	6	-12	?	-19	?	17%
COc1ccccc1NC(=O)CSCc1cc(=O)c2c(C)cc(C)cc2[nH]1	-1	·	-2	·	·	·	·
Cc1ccc(NC(=O)Cn2nnc(C(=O)NCc3ccco3)c2N)cc1	0	-13	1	-2	-12	·	·
COc1ccc(S(N)(=O)=O)cc1C(=O)NCCCN1CCN(c2ccccc2OC)CC1	60*	77*	-31	8	-36	-2%	2%
CCOC(=O)c1c(NC(=O)c2cc(OC)c(OC)c(OC)c2)sc2c1CCCC2	1	·	-2	·	·	·	·
CCOC(=O)Nc1sc2c(c1C#N)CCCC2	0	9	-6	-2	-2	·	·
CCCCN1CCNC[C@@H]1c1ccccc1	0	-8	14	-1	-17	-4%	-3%
O=C(NCCO)c1ccc(-c2nnc(Nc3ccc(OC(F)(F)Cl)cc3)c3ccccc23)cc1	0	·	-7	·	·	·	·
CCN(CC)C(=O)N1c2ccccc2C=Cc2ccccc21	0	-4	-2	-3	0	·	·
CCn1c2ccccc2c2cc(CN3CCN(C(=O)c4ccco4)CC3)ccc21	27	29	-14	-1	-28	?	15%
CCCCN1/C(=C/c2ccc3ccccc3[n+]2CC)Sc2ccccc21	14	16	-4	2	-5	·	·
CCCC(C)c1nnc(NC(=O)CCS(=O)(=O)Cc2ccccc2)s1 (stereo not drawn)	0	-15	-9	-8	-7	·	·
CCCCC(=O)NC1(C(F)(F)F)C(=O)Nc2c1c(=O)[nH]c(=O)n2-c1ccc(C)c(C)c1 (stereo not drawn)	1	·	2	·	·	·	·
O=C(NCC(c1ccco1)N1CCN(c2ccccc2)CC1)c1ccco1 (stereo not drawn)	12	40*	-8	13	10	?	?
COc1ccc([C@H]2CC(=O)C=C(c3ccc(OC)cc3OC)C2)cc1	1	4	0	-1	5	-7%	-1%
